Where “and” joins values, the source holds several entries; their conditions need not be identical. Equal entries are not always repeated. Results filed as inconclusive are left out. Calls of active or inactive are those of the source. Calls follow the shape of the dose curve; as a rule, active = well fitted inhibition curve with a large enough effect; inconclusive = small, poorly fitted or top-dose-only effect; inactive = flat fitted curve, though single readings scatter.
Assays:
[1] = test system: KB-3-1; test: Cytotoxic Profiling of Annotated Libraries Using Quantitative High-Throughput Screening (AID 1296008); conditions: Five cell lines viability, CellTiter-Glo ATP luminescence, 48-72 h; max response: hits give low values
Summary of the method: (§1)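 Cytotoxicity was measured as CellTiter-Glo ATP luminescence, read after 10 min at room temperature. Compound treatment of the cells lasted 48 or 72 hr at 37 degrees Celsius in a qHTS format.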

[2] = test system: NIH3T3; test: as above; conditions: Five cell lines viability, CellTiter-Glo ATP luminescence, 48-72 h; max response: hits give low values
Summary of the method: as §1

[3] = test system: HACAT; test: qHTS assay to identify novel small-molecules to repurpose for Merkel cell carcinoma treatment (AID 1296009); conditions: MCC and control cell lines, CellTiter-Glo viability, 72 h; at 44.8 µM (top of the series) unless noted
Summary of the method: (§2)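 Cell viability, measured as CellTiter-Glo luminescence, was normalized between DMSO and no-cell wells. The cells had been exposed to 8- or 11-point compound dilutions for 72 hr at 37 degree celsius.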

[4] = test system: HEK293T; test: as above; conditions: MCC and control cell lines, CellTiter-Glo viability, 72 h; at 44.8 µM (top of the series) unless noted
Summary of the method: as §2

[5] = test system: MCC-13; test: as above; conditions: MCC and control cell lines, CellTiter-Glo viability, 72 h; series mostly up to 46 µM
Summary of the method: as §2

[6] = test system: MCC-26; test: as above; conditions: MCC and control cell lines, CellTiter-Glo viability, 72 h; series mostly up to 46 µM
Summary of the method: as §2

[7] = test system: MKL-1; test: as above; conditions: MCC and control cell lines, CellTiter-Glo viability, 72 h; series mostly up to 46 µM
Summary of the method: as §2

[8] = test system: MKL-2; test: as above; conditions: MCC and control cell lines, CellTiter-Glo viability, 72 h; series mostly up to 46 µM
Summary of the method: as §2

[9] = test system: UISO; test: as above; conditions: MCC and control cell lines, CellTiter-Glo viability, 72 h; series mostly up to 46 µM
Summary of the method: as §2

[10] = test system: NIH3T3; test: as above; conditions: MCC and control cell lines, CellTiter-Glo viability, 72 h; at 44.8 µM (top of the series) unless noted
Summary of the method: as §2
% is scaled to controls: 0 for no effect and ±100 for the full control effect.
Also: nearly all actives have a fitted effect of over 60% in size.

CN(C)CCN(Cc1ccccc1)c1ccccn1
inactive: max response [1] -7.24% | max response [2] 0.397% | outcome [3] | outcome [4] | Potency [5] | Potency [6] | Potency [7] | Potency [8] | Potency [9]

CC(O)COc1ccccc1 (stereo not drawn)
inactive: max response [1] 5.08% | max response [2] -1.73% | outcome [3] | outcome [4] | Potency [5] | Potency [6] | Potency [7] | Potency [8] | Potency [9]

CCCc1c(OCCCCc2nn[nH]n2)ccc(C(C)=O)c1O
inactive: max response [1] -12.2% | max response [2] 2.45% | outcome [3] | outcome [4] | Potency [5] | Potency [6] | Potency [7] | Potency [8] | Potency [9]

N[C@@H](CSSC[C@H](N)C(=O)O)C(=O)O
inactive: max response [1] 4.84% | max response [2] 0.783% | outcome [3] inactive [at 0.588 µM] | outcome [4] inactive [at 0.588 µM] | activity change, negative = cytotoxicity [5] 4.94% [at 0.597 µM] | activity change, negative = cytotoxicity [6] 1% [at 0.597 µM] | activity change, negative = cytotoxicity [7] 8.58% [at 0.597 µM] | activity change, negative = cytotoxicity [8] 18.8% [at 0.597 µM] | activity change, negative = cytotoxicity [9] 9.88% [at 0.597 µM]

CC1(C)OC(=O)NC1=O
inactive: max response [1] 1.34% | max response [2] 3.48% | outcome [3] | outcome [4] | Potency [5] | Potency [6] | Potency [7] | Potency [8] | Potency [9]

C[C@@H](O)[C@H](N)C(=O)O
inactive: max response [1] 1.86% | max response [2] -1.06% | outcome [3] inactive [at 17.4 µM] | outcome [4] inactive [at 17.4 µM] | Potency [5] | Potency [6] | Potency [7] | Potency [8] | Potency [9]

CCN(CC)C(=O)Nc1ccc(OCC(O)CNC(C)(C)C)c(C(C)=O)c1 (stereo not drawn)
inactive: max response [1] 3.46% and 6.71% | max response [2] -5.4% and -0.794% | outcome [3] | outcome [4] | Potency [5] | Potency [6] | Potency [7] | Potency [8] | Potency [9]

Oc1ccc(C(O)CNCCCCCCNCC(O)c2ccc(O)c(O)c2)cc1O (stereo not drawn)
inactive: max response [1] 1.48% | max response [2] 0.438% | outcome [3] | outcome [4] | Potency [5] | Potency [6] | Potency [7] | Potency [8] | Potency [9]

CCCCCCCCCCCCCCCCCCOCC(O)CO (stereo not drawn)
inactive: max response [1] 4.03% | max response [2] 4.13% | outcome [3] | outcome [4] | Potency [5] | Potency [6] | Potency [7] | Potency [8] | Potency [9]

Cc1cc2c(cc1S(N)(=O)=O)S(=O)(=O)CCC2
inactive: max response [1] -2.22% | max response [2] -4.64% | outcome [3] | outcome [4] | Potency [5] | Potency [6] | Potency [7] | Potency [8] | Potency [9]

O=S(=O)(O)NC1CCCCC1
inactive: max response [1] -17.7% | max response [2] 1.01% | outcome [3] | outcome [4] | Potency [5] | Potency [6] | Potency [7] | Potency [8] | Potency [9]

C[C@H](N)[C@H](O)c1cccc(O)c1
inactive: max response [1] 1.71% | max response [2] 1.91% | outcome [3] | outcome [4] | Potency [5] | Potency [6] | Potency [7] | Potency [8] | Potency [9]

O=C(O)CC(O)C(=O)O (stereo not drawn)
inactive: max response [1] 15.7% | max response [2] 4.82% | outcome [3] | outcome [4] | Potency [5] | Potency [6] | Potency [7] | Potency [8] | Potency [9]

N[C@H]1C(O)O[C@H](CO)[C@@H](O)[C@@H]1O (stereo partly drawn)
inactive: max response [1] 2.62% | max response [2] -13.4% | outcome [3] | outcome [4] | Potency [5] | Potency [6] | Potency [7] | Potency [8] | Potency [9]

O=C1c2c(O)cccc2Cc2cccc(O)c21
inactive: max response [1] -0.793% | max response [2] 4.73% | outcome [3] | outcome [4] | Potency [5] | Potency [6] | Potency [7] | Potency [8] | Potency [9]

CC1(C)CO[C@@H](CC(=O)O)CN1
inactive: max response [1] 9.26% | max response [2] -2.92% | outcome [3] | outcome [4] | Potency [5] | Potency [6] | Potency [7] | Potency [8] | Potency [9]

O=S(=O)(O)c1cc(I)c(O)c2ncccc12
inactive: max response [1] -3.56% | max response [2] -0.492% | outcome [3] | outcome [4] | Potency [5] | Potency [6] | Potency [7] | Potency [8] | Potency [9]

CCOc1ccc2ccccc2c1C(=O)N[C@@H]1C(=O)N2[C@@H]1SC(C)(C)[C@@H]2C(=O)O
inactive: max response [1] -11.5% and -0.445% | max response [2] -3.18% and 1.59% | outcome [3] | outcome [4] | Potency [5] | Potency [6] | Potency [7] | Potency [8] | Potency [9]

O=c1cc(CO)occ1O
inactive: max response [1] 1.74% and -12.5% | max response [2] -2.71% | outcome [4] | Potency [5] | Potency [6] | Potency [7] | Potency [8] | Potency [9]

CC12CCC(CC1)C(C)(C)O2
inactive: max response [1] -7.48% | outcome [2] | outcome [4] | Potency [5] | Potency [6] | Potency [7] | Potency [8] | outcome [10] | Potency [9]

CC(COc1ccccc1)NC(C)C(O)c1ccc(O)cc1 (stereo not drawn)
inactive: max response [1] 15.9% | outcome [2] | outcome [4] | Potency [5] | Potency [6] | Potency [7] | Potency [8] | outcome [10] | Potency [9]
